Results from PubChem BioAssay (Tox21).
Results filed as inconclusive are left out. The source made the active and inactive calls. Unless noted, calls follow the shape of the dose curve; as a rule, active = well fitted curve in the direction sought with a large enough effect in the repeat runs; inconclusive = weak or mixed curves; inactive = no such curve, though single readings can be large; an effect the other way counts as inactive or inconclusive.

Key:
[1] = qHTS assay to test for compound auto fluorescence at 460 nm (blue) in HEK293 cell free culture (AID 720681)
Summary of the method: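 Blue fluorescence (Ex 405/Em 460 nm, triamterene-equivalent) was read immediately after pin transfer of compound or DMSO into medium (DMEM, 10% FBS) without cells.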

[2] = qHTS assay to test for compound auto fluorescence at 535 nm (green) in HEK293 cell free culture (AID 720682)
Summary of the method: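 DMEM + 10% FBS, cell-free; cpd or DMSO pinned in; Ex485/Em535 read; output as fluorescein-equivalent signal.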

[3] = qHTS assay to test for compound auto fluorescence at 590 nm (red) in HEK293 cell free culture (AID 720683)
Summary of the method: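 Red-channel autofluorescence of compounds in culture medium (DMEM, 10% FBS), no cells, measured at 540/590 nm. Rose Bengal sodium is the reference fluorophore for equivalence.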

[4] = qHTS assay to test for compound auto fluorescence at 590 nm (red) in HepG2 cell free culture (AID 720684)
Summary of the method: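 Steps: dispense MEM/10% FBS medium, no cells; pin compound or DMSO vehicle; read red channel, Ex/Em 540/590 nm. Output given as Rose Bengal sodium equivalents.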

[5] = qHTS assay to test for compound auto fluorescence at 460 nm (blue) in HepG2 cell free culture (AID 720685)
Summary of the method: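 Compound (23 nL) or DMSO pinned into cell-free MEM with 10% FBS; blue fluorescence read at 405/460 nm excitation/emission, expressed as auto-fluorescence equivalency to triamterene.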

[6] = qHTS assay to test for compound auto fluorescence at 535 nm (green) in HepG2 cell free culture (AID 720686)
[7] = qHTS assay to test for compound auto fluorescence at 460 nm (blue) in HepG2 cells (AID 720687)
Summary of the method: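 Blue-channel autofluorescence (Ex/Em 405/460 nm, triamterene-equivalent) was measured after 1 hr compound exposure at 37 C, 5% CO2. Cells were HepG2, plated overnight at 37 C in MEM plus 10% FBS.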

[8] = qHTS assay for identifying genotoxic compounds that show differential cytotoxicity against isogenic chicken DT40 cell lines with known DNA damage response pathways - wild type cell line (AID 743012); also: nearly all actives have a fitted effect of over 60% in size; also: potency is read from the fitted curve at half-maximal effect
Summary of the method: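 First, wild type DT40 cells were plated at 300 per well and equilibrated about 0.5 h at 37 C/5% CO2. Next, compounds in DMSO were added and exposure lasted 40 h. Finally, CellTiter-Glo was added for 30 min at room temperature and luminescence recorded.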

[9] = qHTS assay to identify small molecule antagonists of the glucocorticoid receptor (GR) signaling pathway - cell viability counter screen (AID 720693); also: nearly all actives have a fitted effect of over 55% in size
[10] = qHTS assay for identifying genotoxic compounds that show differential cytotoxicity against isogenic chicken DT40 cell lines with known DNA damage response pathways - Rev3 mutant cell line (AID 743014); also: nearly all actives have a fitted effect of over 55% in size
[11] = qHTS assay for identifying genotoxic compounds that show differential cytotoxicity against isogenic chicken DT40 cell lines with known DNA damage response pathways - Rad54/Ku70 mutant cell line (AID 743015); also: nearly all actives have a fitted effect of over 60% in size; also: potency is read from the fitted curve at half-maximal effect
[12] = qHTS assay to identify small molecule antagonists of the androgen receptor (AR) signaling pathway using the MDA cell line - cell viability counter screen (AID 743041; also: nearly all actives have a fitted effect of over 45% in size)
Summary of the method: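 Cells were plated at 3,000 per well and left 5 h. Compounds in DMSO were then pinned in, followed by R1881. After 16 h at 37C, CellTiter-Fluor fluorescence gave viability.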

[13] = qHTS assay to identify small molecule antagonists of the androgen receptor (AR) signaling pathway - cell viability counter screen (AID 743033; also: nearly all actives have a fitted effect of over 45% in size)
[14] = target: Glucocorticoid receptor (Homo sapiens) (UniProt P04150); assay: qHTS assay to identify small molecule agonists of the glucocorticoid receptor (GR) signaling pathway (AID 720691; active = well fitted activation curve with a large enough effect in the signal ratio in the repeat runs, not every such curve was filed as active; the % refers to the signal ratio)
Glucocorticoid receptor (Homo sapiens), sequence (P04150 whole entry, looked up): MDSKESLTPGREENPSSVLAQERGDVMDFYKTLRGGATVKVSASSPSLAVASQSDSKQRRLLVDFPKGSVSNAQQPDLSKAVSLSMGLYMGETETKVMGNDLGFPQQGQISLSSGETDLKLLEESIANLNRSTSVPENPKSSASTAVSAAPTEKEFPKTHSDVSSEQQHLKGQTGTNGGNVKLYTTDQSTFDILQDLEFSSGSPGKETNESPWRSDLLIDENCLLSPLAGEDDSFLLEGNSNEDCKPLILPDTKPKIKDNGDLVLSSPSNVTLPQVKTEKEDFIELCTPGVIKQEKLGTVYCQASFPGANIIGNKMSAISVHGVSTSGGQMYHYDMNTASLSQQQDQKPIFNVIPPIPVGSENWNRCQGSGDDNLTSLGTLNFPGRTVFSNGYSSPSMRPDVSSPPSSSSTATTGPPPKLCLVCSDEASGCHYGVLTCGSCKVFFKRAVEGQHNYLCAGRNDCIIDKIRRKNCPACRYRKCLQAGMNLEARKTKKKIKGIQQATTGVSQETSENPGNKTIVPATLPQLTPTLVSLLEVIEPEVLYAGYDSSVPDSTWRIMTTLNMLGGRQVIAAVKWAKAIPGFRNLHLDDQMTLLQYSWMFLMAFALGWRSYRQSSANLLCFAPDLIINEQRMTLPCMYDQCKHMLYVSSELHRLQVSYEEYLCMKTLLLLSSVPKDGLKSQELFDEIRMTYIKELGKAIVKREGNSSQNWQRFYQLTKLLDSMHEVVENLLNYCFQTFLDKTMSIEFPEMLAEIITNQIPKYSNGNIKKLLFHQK
Summary of the method: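 qHTS in GR-bla HeLa cells: 4 h settling at 37 C/5% CO2, 18 h compound incubation at 37 C, 2 h LiveBLAzer B/G FRET substrate at room temperature, fluorescence intensity measured.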

[15] = target: Glucocorticoid receptor (Homo sapiens) (UniProt P04150); assay: qHTS assay to identify small molecule antagonists of the glucocorticoid receptor (GR) signaling pathway (AID 720692; active = well fitted inhibition curve with a large enough effect in the signal ratio in the repeat runs, not every such curve was filed as active; the % refers to the signal ratio)
Summary of the method: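 Inhibition of glucocorticoid signalling is measured in HeLa cells with a GRE-controlled beta-lactamase reporter; cells are co-treated with compound and 5 nM dexamethasone (final) for 18 h before FRET substrate readout.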

[16] = target: Androgen receptor (Homo sapiens) (UniProt P10275); assay: qHTS assay to identify small molecule antagonists of the androgen receptor (AR) signaling pathway (AID 743035; active = well fitted inhibition curve with a large enough effect in the signal ratio in the repeat runs, not every such curve was filed as active; the % refers to the signal ratio)
Androgen receptor (Homo sapiens), sequence (P10275 whole entry, looked up): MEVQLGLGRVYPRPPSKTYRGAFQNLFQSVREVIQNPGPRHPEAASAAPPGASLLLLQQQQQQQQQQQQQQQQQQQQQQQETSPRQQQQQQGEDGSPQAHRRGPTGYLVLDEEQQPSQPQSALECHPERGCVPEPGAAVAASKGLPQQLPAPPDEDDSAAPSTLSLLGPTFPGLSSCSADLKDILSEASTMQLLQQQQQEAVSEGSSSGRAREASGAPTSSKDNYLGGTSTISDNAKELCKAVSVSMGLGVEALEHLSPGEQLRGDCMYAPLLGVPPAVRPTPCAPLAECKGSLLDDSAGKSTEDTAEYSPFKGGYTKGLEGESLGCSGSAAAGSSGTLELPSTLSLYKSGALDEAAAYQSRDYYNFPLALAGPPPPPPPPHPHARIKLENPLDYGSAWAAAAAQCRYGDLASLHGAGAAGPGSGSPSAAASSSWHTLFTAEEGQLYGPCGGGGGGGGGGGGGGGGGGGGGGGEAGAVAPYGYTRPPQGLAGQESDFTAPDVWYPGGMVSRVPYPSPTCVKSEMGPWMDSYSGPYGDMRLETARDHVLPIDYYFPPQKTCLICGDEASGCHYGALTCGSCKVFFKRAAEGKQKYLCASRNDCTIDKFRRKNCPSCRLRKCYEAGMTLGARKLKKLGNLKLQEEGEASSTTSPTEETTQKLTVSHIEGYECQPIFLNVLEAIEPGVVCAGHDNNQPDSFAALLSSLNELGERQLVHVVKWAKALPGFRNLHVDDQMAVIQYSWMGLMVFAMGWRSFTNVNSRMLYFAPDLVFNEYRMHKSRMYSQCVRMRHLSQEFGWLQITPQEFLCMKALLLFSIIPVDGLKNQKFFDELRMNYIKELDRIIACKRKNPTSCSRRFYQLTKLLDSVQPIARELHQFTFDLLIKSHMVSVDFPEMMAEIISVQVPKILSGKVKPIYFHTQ
Summary of the method: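 Beta-lactamase FRET read (2 h RT incubation with LiveBLAzer B/G) following 16 h of compound plus R1881 treatment of AR-UAS-bla HEK293 cells, which had been pre-incubated 4 h at 37C.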

[17] = target: Androgen receptor (Homo sapiens) (UniProt P10275); assay: qHTS assay to identify small molecule agonists of the androgen receptor (AR) signaling pathway (AID 743036; active = well fitted activation curve with a large enough effect in the signal ratio in the repeat runs, with a control signal flat, not every such curve was filed as active; the % refers to the signal ratio)
Summary of the method: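 Screening used 2,000 AR-bla HEK293 cells per well, treated 16 h at 37C with test compounds in DMSO alongside positive and DMSO-only controls; beta-lactamase activity was then read by LiveBLAzer B/G FRET fluorescence after 2 h at room temperature.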

[18] = target: Androgen receptor (Homo sapiens) (UniProt P10275); assay: qHTS assay to identify small molecule agonists of the androgen receptor (AR) signaling pathway using the MDA cell line (AID 743040; also: nearly all actives have a fitted effect of over 20% in size)
Summary of the method: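 Cells plated, 5 h at 37C/0% CO2; compound or DMSO pinned; 16 h at 37C; ONE-Glo added; luminescence measured after 30 min at room temperature. Reporter line: MDA-kb2 with MMTV-luciferase responsive to AR and GR.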

[19] = target: Androgen receptor (Homo sapiens) (UniProt P10275); assay: qHTS assay to identify small molecule antagonists of the androgen receptor (AR) signaling pathway using the MDA cell line (AID 743042; also: nearly all actives have a fitted effect of over 55% in size)
Summary of the method: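 Antagonist mode: compounds plus R1881 agonist added to MDA-kb2 AR-luc cells, incubated 16 h at 37C. Luciferase reporter luminescence quantified, with multiplexed CellTiter-Fluor readout for cell viability.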

Measured: Potency

C[C@@H]1CN(CCCn2c3ccccc3c3ccccc32)C[C@H](C)N1
active: [8] 9.44 µM
inactive: [1] | [2] | [3] | [4] | [5] | [6] | [7]

O=[N+]([O-])c1ccc(O/N=C/c2cc(Br)c(O)c(Br)c2)c([N+](=O)[O-])c1
inactive: [1] | [2] | [3] | [5] | [6] | [7] | [9] | [8] | [10] | [11] | [12]

CC(O)c1ccccc1 (configuration not stated)
inactive: [1] | [2] | [3] | [4] | [5] | [6] | [7] | [8] | [11] | [13]

OC[C@H]1O[C@@H](n2cnc3c(=S)nc[nH]c32)[C@H](O)[C@@H]1O
inactive: [1] | [2] | [3] | [4] | [5] | [6] | [7] | [14] | [12]
active: [8] 13.3 µM

Oc1cc2c(cc1O)[C@H]1c3ccc(O)c(O)c3OC[C@@]1(O)C2
active: [8] 43.8 µM | [11] 31 µM
inactive: [1] | [2] | [3] | [4] | [5] | [6] | [7] | [14] | [9]

CCC(=O)OC
inactive: [1] | [2] | [3] | [5] | [6] | [14] | [15] | [9] | [8] | [10] | [13] | [16] | [17] | [18] | [12] | [19]

Oc1cccc(Nc2ccccc2)c1
inactive: [1] | [2] | [3] | [5] | [6] | [7] | [14] | [9] | [8] | [13] | [12]

CC/C=C1/OC(=O)c2ccccc21
inactive: [1] | [2] | [3] | [4] | [5] | [6] | [7] | [14] | [15] | [9] | [8] | [11] | [13] | [16] | [17] | [18] | [12] | [19]

CCCC(=O)C(=O)O
inactive: [1] | [2] | [4] | [5] | [6] | [7] | [14] | [9] | [8] | [10] | [11] | [13] | [12]

C=C(C)CCCC(C)CCO (configuration not stated)
inactive: [1] | [2] | [4] | [5] | [6] | [7] | [13] | [12]
active: [11] 54.5 µM
